Among all 150,000 compounds or so, about 540 (0.36%) showed an effect of 50% or more. The full list was thinned out, with strong results kept by preference.
These compounds were tested on Plasmodium falciparum (assay: Primary screen in NF54 nanoGlo assay, in single point, at 2uM, 72h; a lower Z score goes with more inhibition). Details: timepoint 72 hour.
Format: functional, Erythrocyte

Compound | % Inhibition [%] | Z score
CNc1nc(N2CCN(CC(=O)NC3CCCCC3)CC2)nc2ccccc12 | 80 | -14.07
Cc1nc(N2CCN(CC(=O)NC3CCCCC3)CC2)c2cc[nH]c2n1 | -11 | 2.32
CCN1CCC[C@@H]1CN(CCN(C)C)C(=O)c1ccc(-c2cncnc2)cc1F | 2 | -0.24
N[C@H]1CC[C@@H](NC2CCN(c3ccc(F)c(F)c3)CC2)CC1 | 53 | -9.21
Fc1ccc(N2CCC(N[C@@H]3COC4(CCNCC4)C3)CC2)cc1F | 23 | -4.05
CCc1ccc(Nc2nc(C(=O)NCCc3c[nH]cn3)nc3ccccc23)cc1 | 7 | -1.15
COCCN1CCC(CN(C)C(=O)c2ccc(-c3cncc(N)c3)cc2)CC1 | 2 | -0.4
COc1ccc(-c2cncc(C(=O)NCC3CCN(CCN(C)C)CC3)c2)cc1 | 94 | -16.22
Cc1cc(O)c(Cl)cc1-c1ccc2nccc(N)c2c1 | 91 | -15.94
Cc1cc(O)c(Cl)cc1-c1ncnc2[nH]ccc12 | 1 | -0.29
Cc1cc(O)c(Cl)cc1-c1ccc2ncnc(N)c2c1 | -5 | 0.82
Cn1ccc2c(-c3cccc4c(N)ccnc34)ccnc21 | 6 | -1.24
Cc1cc(O)c(Cl)cc1-c1cccc2c(N)ccnc12 | 82 | -14.53
OC[C@H](CNCc1cc2ccc(F)cc2[nH]1)c1ccccc1Cl | 41 | -6.28
O[C@@H](CNCc1cc2cc(Cl)c(Cl)cc2[nH]1)c1ccc(F)cc1 | 76 | -13.27
CC(CNc1nc(NCC(C)N2CCOCC2)c2cc(Cl)ccc2n1)N1CCOCC1 (stereo unspecified) | 78 | -13.62
CCN1CCN(CCOc2ccccc2CN(C)Cc2cccc3cnccc23)CC1 | 7 | -1.54
CN1CCN(CCOc2ccccc2CN(C)Cc2cc3cc(F)ccc3[nH]2)CC1 | 73 | -14.51
c1cc(N2CCOCC2)nc(C2CCN(CC34CNCC3C4)CC2)n1 (stereo unspecified) | -8 | 1.26
COc1ccc(-c2ccnc(C3CCN(c4ccnc(C#N)n4)CC3)n2)cc1 | -1 | 0.14
c1ccc(-c2ccnc(C3CCN(CC45CNCC4C5)CC3)n2)cc1 (stereo unspecified) | 89 | -13.57

Compound | % Inhibition [%] | Z score
O=C(NCc1cccc(-c2cccnc2)c1)N[C@H]1CCN(C2CCCCC2)C1 | 51 | -7.77
C[C@H]1CN(C2CCOCC2)CCN1C(=O)NCc1cccc(-c2cccnc2)c1 | -1 | 0.29
CC(C)c1ccc(-c2nc(CN3CCCCC3)cc(CN3CCCCC3)c2O)cc1 | 90 | -15.77
Cc1ccc(Nc2ncc(-c3ccc(Cl)c(OC(F)(F)F)c3)cn2)cc1 | -5 | 1
CN1CCCN(Cc2ccc(CNCc3cccc(O)c3)cc2)CC1 | 17 | -3.36
CCN1CCN(c2ccc(CNCc3cccc(O)c3)cc2F)CC1 | 90 | -19.29
Cc1nc2ccccc2c(O)c1CC[C@H](C)NC1CCNCC1 | -3 | 0.51
CCCCN(C)C[C@@H](C)NC(=O)CCCN1CCN(c2ccccc2)CC1 | -5 | 1.09
CN1CCC(N2CCC(NC(=O)c3ccncn3)CC2)CC1 | -17 | 2.56
Cc1ccc(-c2cc(C(=O)N[C@H]3CCCN(C4CCN(C)CC4)C3)n[nH]2)s1 | 5 | -0.79
Cc1ccc(-c2cc(C(=O)NC3CCN(C4CCN(C)CC4)CC3)n[nH]2)cc1C | 95 | -16.77
Cn1cc(CNC[C@H](O)c2ccc(F)c(F)c2)c(-c2cc3ccccc3o2)n1 | 19 | -3.4
CCc1oc2ccccc2c1CNC[C@H](O)c1ccc(Cl)cc1 | 98 | -19.37
CN([C@@H](c1ccccc1)c1ccccc1Br)S(=O)(=O)c1c[nH]c2ncccc12 | 60 | -11.93
C[C@](O)(CNS(=O)(=O)c1c[nH]c2ncccc12)C(c1ccccc1)c1ccccc1 | 4 | -0.63
Cc1ccc2[nH]cc(-c3cc(N4CCCCC4)ncn3)c2c1 | 11 | -2.17
Cc1ccc2[nH]cc(-c3cc(N4CCOCC4)nc(N)n3)c2c1 | 52 | -10.41
C[C@@H](c1cccc(-c2cc(N3CCOCC3)nc(N)n2)c1)N1CCCC1 | -1 | 0.25
NC(=O)c1ccc(CNC(=O)NCC[C@H](O)c2ccccc2)o1 | -10 | 1.46
CC(C)(O)C#Cc1ccc(CN(CC2CCN(C3CCCC3)CC2)C[C@H]2CCCO2)cc1 | -11 | 1.92
CC(C)N1CCN(CCCN2CCN(C)C3(CCCCC3)C2)CC1 | 3 | -0.69

Compound | % Inhibition [%] | Z score
Cc1cc(N2CCC(N(C)Cc3ncc(-c4ccccc4C)o3)CC2)nc(C)n1 | -3 | 0.66
CN1CCC(Oc2ccc(NCc3ccc(N(C)C)nc3)cn2)CC1 | -17 | 3.56
CN1CCC(Oc2ccc(NC(=O)c3cn4ccnc4s3)cn2)CC1 | 90 | -15.87
CN1CCC(CNC2CC3CC(C2)N(C(=O)OC(C)(C)C)C3)CC1 (stereo unspecified) | 72 | -15.46
COc1cc2nc(-c3ccc(F)c4cccnc34)nc(N)c2cc1OC | 96 | -14.63
COc1cc2nc(-c3cc(Cl)c(O)cc3C)nc(N)c2cc1OC | 2 | -0.41
COc1ccnc(CN2CC[C@H](Nc3ncccn3)C2)c1OC | -5 | 0.75
Cc1nc(C)c(C)c(N2CC(OCc3ccccc3)C2)n1 | -11 | 1.9
COc1ccc2nccc(N3CCC(O)CC3)c2c1 | 5 | -0.83
COc1ccc2c(N3CC[C@H](CN4CCCC4)C3)ccnc2c1 | 91 | -15.93
CN1CCN(CC2CCN(c3ccnc4ccccc34)CC2)CC1 | 98 | -16.96
CN1CCN(C[C@H]2CCCN(C(=O)c3ccnc4ccccc34)C2)CC1 | 5 | -1.03
COCC1CCN(c2ccnc3cc(F)ccc23)CC1 | 7 | -1.37
CC1(N2CCC2)CCC(NC[C@H]2CCN(Cc3ccccc3)C2)CC1 (stereo partly specified) | 73 | -12.59
c1ccc(CN2CCC[C@H](CNC3CCN(c4ccc5c(c4)OCO5)CC3)C2)cc1 | 14 | -2.53
CC(=O)N1CCC(CNC2CCC(C)(N3CCCC3)CC2)CC1 (stereo unspecified) | -10 | 1.74
Nc1ccnc2ccc(-c3ccc(C(=O)NCC4CCOCC4)cc3)cc12 | 83 | -16.44
OC1CN(c2ccnc3ccccc23)CCC1N1CCN(c2ccccn2)CC1 (stereo unspecified) | -7 | 1.2
O=C(NC1CCN(CCOc2ccc(Cl)cc2)CC1)c1c[nH]c2ccncc2c1=O | 94 | -14.22
CCCCN1CCC(NC(=O)c2c[nH]c3ncccc23)CC1 | -8 | 1.66
CCCc1cc(NCC2(N3CCN(C)CC3)CCCCC2)n2nccc2n1 | -3 | 0.64

Compound | % Inhibition [%] | Z score
CNc1cc([C@H]2C[C@@H](NC3CC(C)(C)NC(C)(C)C3)C2)ncn1 | 11 | -1.95
CNc1nc(N[C@H]2CCCN(Cc3ccc(Cl)cc3)C2)nc2c1CCC2 | 49 | -8.5
Cc1cc(N2CCC(NCc3ccc(C(F)(F)F)cc3F)CC2)nc(N)n1 | 10 | -2.1
Cc1cc(N2CCC(NC3CCCC3Cc3ccc(F)cc3)CC2)nc(N)n1 (stereo unspecified) | 96 | -14.52
Cc1cc(N2CCC(N(C)Cc3ccc4nsnc4c3)CC2)nc(N)n1 | 18 | -3.91
CN(C)c1ncc(CN2CCN(c3nsc4ccccc34)CC2)cn1 | 5 | -0.94
O=C(Nc1cnc2c(c1)COCC2)c1cc2c(OC(F)(F)F)cccc2[nH]1 | 93 | -14.17
CN(c1ccccc1)c1ccc(CN2CCN([C@H]3CCNC3)CC2)cc1 | 68 | -13.59
Cc1ocnc1CNC[C@H](O)c1ccc(Cl)c(Cl)c1 | 94 | -18.67
Cn1nc(C(=O)Nc2cnc(CC3CC3)nc2)cc1C(F)(F)F | 1 | -0.26
CCC(=O)N1CC[C@H](Nc2cc(C)nc3ccccc23)C1 | -8 | 1.36
CCCN1CCC(Nc2cc(C)nc3ccccc23)CC1 | 58 | -8.81
Cc1ccc2[nH]c(-c3cc4n(n3)CCN(c3ccnc(N)n3)C4)nc2c1C | 84 | -16.64
CN1CCC(N(C)C[C@H](Nc2ncnc3ccccc23)c2ccccc2)CC1 | 98 | -17.15
C[C@](O)(CN1CCC(NCc2ccccc2)CC1)C(F)(F)F | -6 | 0.96
COc1ccccc1N1CCN(C2CCN(c3ccc(C(=O)N[C@@H](C)c4ccccc4)cc3)CC2)CC1 | -11 | 1.99
OC1(c2ccc(Cl)cc2)CCN(C[C@@H]2CCCN3CCCC[C@H]23)CC1 | 82 | -16.27
CC(CCO)CNc1nc(NCC(C)CCO)c2ccccc2n1 (stereo unspecified) | 1 | -0.17
CCNc1nc(NCc2ccccc2)c2cn[nH]c2n1 | -6 | 1.21
COCCNc1nc(N[C@@H](C)c2ccccc2)c2ccccc2n1 | 52 | -11.2
